Values without a mark were called inactive.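 Rule for the calls, unless noted: active = Her2 level under about 52% in both replicate screens, with viability over 70% of control (limit read from the data); inconclusive = Her2 under the limit in one screen only, or viability under 70%; inactive = Her2 level above the set limit.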

For the first experiment, the target named is Receptor tyrosine-protein kinase erbB-2 (Homo sapiens) (UniProt P04626). Briefly: Her2 expression decrease, cell viability multiplex – SKBR3 breast tumor cells, AlphaScreen, ATP viability, primary screen (AID 461).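 Note: lower value means less Her2 protein in the cells.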 To be noted: 18-24 h, at 10 µM, stronger effect = lower value. Background: In Alpha technology, singlet oxygen from a donor bead excites a nearby acceptor bead.
Sequence of Receptor tyrosine-protein kinase erbB-2 (Homo sapiens) (P04626 whole entry, looked up): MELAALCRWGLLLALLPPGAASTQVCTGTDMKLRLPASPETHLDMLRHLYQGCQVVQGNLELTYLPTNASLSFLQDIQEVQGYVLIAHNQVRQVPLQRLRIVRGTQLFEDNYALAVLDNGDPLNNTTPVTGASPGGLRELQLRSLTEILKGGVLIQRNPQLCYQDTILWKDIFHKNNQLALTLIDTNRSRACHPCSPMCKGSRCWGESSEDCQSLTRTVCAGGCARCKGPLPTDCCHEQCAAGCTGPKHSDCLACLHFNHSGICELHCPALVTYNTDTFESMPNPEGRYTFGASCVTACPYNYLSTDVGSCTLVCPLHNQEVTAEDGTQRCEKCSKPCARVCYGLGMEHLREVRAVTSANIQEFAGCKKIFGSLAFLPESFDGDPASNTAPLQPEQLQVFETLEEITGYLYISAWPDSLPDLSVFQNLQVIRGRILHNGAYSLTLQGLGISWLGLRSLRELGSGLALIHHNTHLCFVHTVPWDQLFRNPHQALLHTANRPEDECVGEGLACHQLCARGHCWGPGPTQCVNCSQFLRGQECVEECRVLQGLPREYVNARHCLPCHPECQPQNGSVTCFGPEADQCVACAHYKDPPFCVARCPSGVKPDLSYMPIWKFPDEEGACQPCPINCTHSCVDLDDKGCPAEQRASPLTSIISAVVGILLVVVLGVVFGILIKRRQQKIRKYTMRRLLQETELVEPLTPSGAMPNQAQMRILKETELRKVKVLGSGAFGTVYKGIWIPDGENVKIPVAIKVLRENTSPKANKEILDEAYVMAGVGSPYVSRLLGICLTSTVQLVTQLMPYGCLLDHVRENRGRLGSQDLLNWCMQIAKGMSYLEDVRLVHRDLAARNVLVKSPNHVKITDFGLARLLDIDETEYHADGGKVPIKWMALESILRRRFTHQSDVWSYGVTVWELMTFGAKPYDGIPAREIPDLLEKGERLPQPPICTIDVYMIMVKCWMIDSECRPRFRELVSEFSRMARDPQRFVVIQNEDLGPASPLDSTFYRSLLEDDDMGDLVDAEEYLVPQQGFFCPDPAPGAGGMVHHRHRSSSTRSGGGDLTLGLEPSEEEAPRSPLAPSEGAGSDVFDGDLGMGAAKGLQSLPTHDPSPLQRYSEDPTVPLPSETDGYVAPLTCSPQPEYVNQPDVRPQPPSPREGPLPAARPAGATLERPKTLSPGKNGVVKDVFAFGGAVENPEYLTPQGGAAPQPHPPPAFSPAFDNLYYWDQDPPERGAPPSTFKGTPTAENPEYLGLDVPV
Take `COc1cccc(C2=NOC(C(=O)N3CCN(c4ccccc4)CC3)C2)c1OC` (stereo not given): the Her2 level is 97.5%.
In the case of `O=C(Nc1ccc2c(c1)OCO2)c1ccc(CN2CCOCC2)cc1`, the Her2 level was 88%.
For the molecule `O=C(Cn1nc(Cc2ccncc2)c2ccccc2c1=O)N1CCc2ccccc2C1`, the Her2 level is 100%.
Turning to `CCOCCCNC(=O)c1ccc2c(c1)N(Cc1ccccc1)C(=O)CS2=O` (stereo not given), the Her2 level is 103%.
On the same count and under the same terms, the figure for `CS(=O)(=O)Nc1ccccc1C(=O)O` is 80.5%; for `CCOC(=O)N1CCC(Nc2ncnc3c2cnn3-c2ccc(C)cc2C)CC1` it is 78.5%.
`CC1(C)C(c2ccccc2)=NC(c2ccccc2)N1O` (stereo not given): the Her2 level was 82%.
The same measure, in the same setting: the figure for `O=C(CS(=O)(=O)Cc1ccccc1)Nc1nc2ccccc2s1` is 85%; for `CCOC(=O)N1CCN(C(=O)COc2ccc(S(=O)(=O)NC(C)C)cc2)CC1` it is 105%.
The same measure, in the same setting: as for `COc1ccc(N2CCN(CCNC(=O)CCS(=O)(=O)c3cccc4nsnc34)CC2)cc1`, the figure is 97%; as for `COc1cccc(C2CC(=O)Nc3c2c(=O)n(C)c(=O)n3C)c1OC` (stereo not given), 101%.
Still for that read-out and setting: as for `CCN1C(=O)c2ccccc2S(=O)c2ccc(C(=O)NC3CC3)cc21` (stereo not given), the figure is 93.5%.
Regarding `CCOC(=O)CCc1c(C)nc2cc(-c3ccc(F)cc3)[nH]n2c1=O`, the Her2 level is 99%.
Still for that read-out and setting: the figure for `CCC(C)(C(=O)NC1CCCC1)N(Cc1cccs1)C(C)=O` (stereo not given) is 83.5%; for `COc1ccccc1NC(=O)C1(C)Cc2ccccc2C(=O)O1` (stereo not given) it is 108%.
The same measure, in the same setting: the figure for `COC(=O)c1sc(NC(=O)COc2ccccc2OC)nc1C` is 90%; for `O=C(Nc1ccc2c(c1)OCCO2)NC1CCCCC1` it is 98.5%; for `c1ccc2c(c1)nc(NCCN1CCOCC1)c1nncn12` it is 102%.
The same measure, in the same setting: as for `O=C(c1ccc(Br)cc1)N1CCN(S(=O)(=O)c2ccccc2)CC1`, the figure is 120%.
Regarding `C/C=C/Cn1c(SCCCc2ccccc2)nc2c1c(=O)[nH]c(=O)n2C`, the Her2 level is 72%.
Still for that read-out and setting: as for `O=c1c2ccccc2nc(SCc2nc(-c3ccccc3)no2)n1-c1ccc(F)cc1`, the figure is 98%; as for `Cn1c(=O)c2c(nc3sccn32)n(C)c1=O`, 109%; as for `CCCCOc1ccc(-c2ncc(Cl)cn2)cc1`, 117%.
Still for that read-out and setting: the figure for `CCOC(=O)c1ccc(N2Cc3cc(C)c(C)cc3C2)cc1O` is 95.5%; for `O=C(CSc1nc(-c2ccco2)cc(C(F)(F)F)n1)NCCCn1ccnc1` it is 93%.
The same measure, in the same setting: the figure for `COc1cccc(NC(=O)CSc2nnc(Cc3cccn3C)n2-c2ccc(F)cc2)c1` is 115%; for `CCOC(=O)c1ccc(-n2c(C)nc3c(cnn3-c3ccccc3C)c2=O)cc1` it is 108%.
As for `CCOC(=O)C1=C(C)N(C)C(=O)NC1c1ccccc1OC` (stereo not given), the Her2 level was 88%.
For `Cc1ccc(CSc2nc3c(c(=O)[nH]2)CCC3)cc1`, the Her2 level is 91.5%.
Still for that read-out and setting: the figure for `CCOC(=O)c1c(C)n(C)c2c(C)cc(O)c(OC(C)=O)c12` is 83.5%; for `Cc1ccccc1NC(=O)C1CCCN(S(=O)(=O)c2cnc[nH]2)C1` (stereo not given) it is 108%; for `O=C(NCc1ccc(F)cc1)c1cc2ccccn2n1` it is 98.5%.
On the same count and under the same terms, the figure for `CCCNC(=O)C1CCN(S(=O)(=O)c2ccc3nc4c(c(C(=O)O)c3c2)CCCCC4)CC1` is 92%.
For the molecule `COc1ccc2[nH]c(C)c(CCN3C(=O)OC(C)(C)C3(C)O)c2c1` (stereo not given), the Her2 level is 108%.
Same read-out and setting: the figure for `COc1ccc(N(CC(=O)Nc2ccc3c(c2)OCO3)S(=O)(=O)c2c(C)nn(C)c2C)cc1` is 90.5%.
On the same count and under the same terms, the figure for `Cc1onc(-c2ccccc2Cl)c1C(=O)Nc1cnn(Cc2ccccc2)c1` is 98%; for `CCOCCCNC(=O)CN1CCN(Cc2ccccc2C)C1=O` it is 96%.
On the same count and under the same terms, the figure for `CCN1C(=O)c2cccc3c(NC(=O)c4ccc(S(=O)(=O)N(C)C)cc4)ccc1c23` is 95.5%; for `O=C(Nc1cccc2ccccc12)c1ccc(Br)o1` it is 88.5%; for `c1ccc(-c2cn3cccnc3n2)cc1` it is 88.5%.

Tested on in the next experiment: not listed separately
As to the kind of experiment: reduced viability of SK-BR-3 breast cancer cells – cell-based, 24 h, human, pilot screen (AID 572;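 active = viability at or below 10% of carrier control in both of two separate runs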;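 note: compound exposure lasted between 18 and 24 h rather than exactly 24 h; 100% = carrier-treated control wells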). To be noted: SK-BR-3 viability, CellTiter-Glo luminescence, at 10 µM, stronger effect = lower value.
Usually viability stands for a read-out of living cells in per cent, often relative to untreated cells. In the case of `COc1cccc(C2=NOC(C(=O)N3CCN(c4ccccc4)CC3)C2)c1OC` (stereo not given), the viability was 104%.
On the same count and under the same terms, as for `O=C(Nc1ccc2c(c1)OCO2)c1ccc(CN2CCOCC2)cc1`, the figure is 97.5%; as for `O=C(Cn1nc(Cc2ccncc2)c2ccccc2c1=O)N1CCc2ccccc2C1`, 83%.
Consider `CCOCCCNC(=O)c1ccc2c(c1)N(Cc1ccccc1)C(=O)CS2=O` (stereo not given), for which the viability is 104%.
Turning to `CS(=O)(=O)Nc1ccccc1C(=O)O`, the viability is 102%.
The same measure, in the same setting: the figure for `CCOC(=O)N1CCC(Nc2ncnc3c2cnn3-c2ccc(C)cc2C)CC1` is 86%; for `CC1(C)C(c2ccccc2)=NC(c2ccccc2)N1O` (stereo not given) it is 86.5%; for `O=C(CS(=O)(=O)Cc1ccccc1)Nc1nc2ccccc2s1` it is 104%.
The same measure, in the same setting: the figure for `CCOC(=O)N1CCN(C(=O)COc2ccc(S(=O)(=O)NC(C)C)cc2)CC1` is 96%; for `COc1ccc(N2CCN(CCNC(=O)CCS(=O)(=O)c3cccc4nsnc34)CC2)cc1` it is 90%.
In the case of `COc1cccc(C2CC(=O)Nc3c2c(=O)n(C)c(=O)n3C)c1OC` (stereo not given), the viability was 98.5%.
With `CCN1C(=O)c2ccccc2S(=O)c2ccc(C(=O)NC3CC3)cc21` (stereo not given), the viability was 100%.
On to `CCOC(=O)CCc1c(C)nc2cc(-c3ccc(F)cc3)[nH]n2c1=O`, for which the viability is 97%.
The same measure, in the same setting: the figure for `CCC(C)(C(=O)NC1CCCC1)N(Cc1cccs1)C(C)=O` (stereo not given) is 120%; for `COc1ccccc1NC(=O)C1(C)Cc2ccccc2C(=O)O1` (stereo not given) it is 106%.
On the same count and under the same terms, the figure for `COC(=O)c1sc(NC(=O)COc2ccccc2OC)nc1C` is 99.5%; for `O=C(Nc1ccc2c(c1)OCCO2)NC1CCCCC1` it is 126%; for `c1ccc2c(c1)nc(NCCN1CCOCC1)c1nncn12` it is 92%.
The same measure, in the same setting: as for `O=C(c1ccc(Br)cc1)N1CCN(S(=O)(=O)c2ccccc2)CC1`, the figure is 113%; as for `C/C=C/Cn1c(SCCCc2ccccc2)nc2c1c(=O)[nH]c(=O)n2C`, 89.5%; as for `O=c1c2ccccc2nc(SCc2nc(-c3ccccc3)no2)n1-c1ccc(F)cc1`, 90.5%.
For `Cn1c(=O)c2c(nc3sccn32)n(C)c1=O`, the viability was 106%.
Take `CCCCOc1ccc(-c2ncc(Cl)cn2)cc1`: the viability is 110%.
As to `CCOC(=O)c1ccc(N2Cc3cc(C)c(C)cc3C2)cc1O`, the viability is 95.5%.
Turning to `O=C(CSc1nc(-c2ccco2)cc(C(F)(F)F)n1)NCCCn1ccnc1`, the viability was 94%.
Regarding `COc1cccc(NC(=O)CSc2nnc(Cc3cccn3C)n2-c2ccc(F)cc2)c1`, the viability was 94.5%.
Still for that read-out and setting: the figure for `CCOC(=O)c1ccc(-n2c(C)nc3c(cnn3-c3ccccc3C)c2=O)cc1` is 94%; for `CCOC(=O)C1=C(C)N(C)C(=O)NC1c1ccccc1OC` (stereo not given) it is 97%; for `Cc1ccc(CSc2nc3c(c(=O)[nH]2)CCC3)cc1` it is 86.5%.
The same measure, in the same setting: the figure for `CCOC(=O)c1c(C)n(C)c2c(C)cc(O)c(OC(C)=O)c12` is 93%; for `Cc1ccccc1NC(=O)C1CCCN(S(=O)(=O)c2cnc[nH]2)C1` (stereo not given) it is 85.5%.
The same measure, in the same setting: the figure for `O=C(NCc1ccc(F)cc1)c1cc2ccccn2n1` is 84%; for `CCCNC(=O)C1CCN(S(=O)(=O)c2ccc3nc4c(c(C(=O)O)c3c2)CCCCC4)CC1` it is 99%; for `COc1ccc2[nH]c(C)c(CCN3C(=O)OC(C)(C)C3(C)O)c2c1` (stereo not given) it is 100%.
`COc1ccc(N(CC(=O)Nc2ccc3c(c2)OCO3)S(=O)(=O)c2c(C)nn(C)c2C)cc1`: the viability was 90.5%.
Same read-out and setting: as for `Cc1onc(-c2ccccc2Cl)c1C(=O)Nc1cnn(Cc2ccccc2)c1`, the figure is 88.5%; as for `CCOCCCNC(=O)CN1CCN(Cc2ccccc2C)C1=O`, 83.5%.
The same measure, in the same setting: the figure for `CCN1C(=O)c2cccc3c(NC(=O)c4ccc(S(=O)(=O)N(C)C)cc4)ccc1c23` is 86%; for `O=C(Nc1cccc2ccccc12)c1ccc(Br)o1` it is 120%.
Still for that read-out and setting: the figure for `c1ccc(-c2cn3cccnc3n2)cc1` is 118%.

For the origin of these results see PubChem BioAssay.
